Results filed as inconclusive are left out. Entries that show only a call come without a potency. Active and inactive are the calls of the source. Calls come from the whole dose curve; as a rule, active = well fitted inhibition curve with a large enough effect; inconclusive = small, poorly fitted or top-dose-only effect; inactive = flat fitted curve, though single readings scatter.
Each compound was assayed against Calcium and integrin-binding protein 1 (Homo sapiens) (UniProt Q99828) (assay: Primary qHTS for Identification of Calcium Integrin Binding Protein 1 (CIB1) Competitor (AID 1508620;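 note: GST tagged CIB1 binding a fluorescein labelled alphaIIb integrin peptide tracer; top concentration of the series differs between compounds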)). Conditions: CIB1-GST / FITC-alphaIIb peptide fluorescence polarization; series mostly up to 114 µM.
How it was run: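 Fluorescence polarization competition: CIB1-GST (1 uM final) preincubated with compound 15 min at room temperature, then FITC-labeled alphaIIb peptide (100 nM final) added for another 15 min. Polarization read at Ex 480/Em 540.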

Calcium and integrin-binding protein 1 (Homo sapiens), sequence (Q99828 whole entry, looked up): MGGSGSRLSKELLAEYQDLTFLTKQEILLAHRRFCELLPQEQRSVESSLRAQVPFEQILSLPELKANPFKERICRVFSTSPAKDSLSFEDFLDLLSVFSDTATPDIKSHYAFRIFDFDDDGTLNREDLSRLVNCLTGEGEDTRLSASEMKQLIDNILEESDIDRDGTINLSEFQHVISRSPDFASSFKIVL

| SMILES | Potency |
| --- | --- |
| Cc1ccc(C(=O)NC2CCN(C#N)CC2)cc1 | inactive |
| Cn1cc(P(=O)(c2ccccc2)c2ccccc2)c2ccccc21 | inactive |
| c1cc2c(cc1CNc1ccc(N3CCCCC3)cc1)OCO2 | inactive |
| O=C1CCc2cc(S(=O)(=O)Nc3ccncc3)ccc2N1 | inactive |
| Cc1cc2c(s1)c1cnn(Cc3cc(F)c(F)cc3F)c(=O)c1n2C | inactive |
| Brc1cnc2nc(SCc3ccncc3)[nH]c2c1 | inactive |
| c1ccc(-c2nc(NCc3ccc(-c4cccnc4)cc3)c3ccccc3n2)cc1 | inactive |
| Cc1cccc(C[C@H](C(=O)O)N2C(=O)c3ccc(C(=O)O)cc3C2=O)c1 | inactive |
| Cn1c2ccsc2c2ncn(Cc3ccccc3F)c(=O)c21 | inactive |
| O=[S+]([O-])(Nc1nccs1)c1ccc(NCc2ccc(Cl)c(Cl)c2)cc1 | inactive |
| CC(C)(C)OC(=O)NCCOCCOCCOc1ccc(-c2no[n+]([O-])c2C#N)cc1 | inactive |
| O=C1CCc2cc(S(=O)(=O)Nc3cccc(-c4ccccc4)c3)ccc2N1 | inactive |
| O=S(=O)(c1ccc2c(c1)OCCO2)N1CCN(S(=O)(=O)c2ccco2)CC1 | inactive |
| Cn1nnnc1Sc1ncnc2scc(-c3cccc(F)c3)c12 | inactive |
| O=C(/C=C/c1ccc(C(F)(F)F)cc1)Nc1cccc([S+](=O)([O-])Nc2ccccc2F)c1 | inactive |
| O=S(=O)(NCCNc1nc(-c2ccco2)nc2ccccc12)c1ccccc1 | inactive |
| O=C(/C=C/c1ccc(OC(F)(F)F)cc1)Nc1cccc([S+](=O)([O-])Nc2ccccc2F)c1 | inactive |
| O=C1c2ccccc2NC(c2ccc(-c3ccc(Br)cc3)o2)N1O (centres undefined) | inactive |
| Cc1ccc(NS(=O)(=O)c2cc3c(cc2Br)NC(=O)CO3)cc1C | inactive |
| Cc1cccc(NS(=O)(=O)c2ccc3c(c2)CCC(=O)N3)c1 | inactive |

| SMILES | Potency |
| --- | --- |
| COc1cccc(CNc2ccc(S(=O)(=O)Nc3cccc4ccncc34)cc2)c1O | inactive |
| Cc1ccc(OCCn2c(CCNC(=O)c3ccc(C(C)(C)C)cc3)nc3ccccc32)cc1 | inactive |
| O=C(OCC#CCSc1nnc(-c2cccc3ccccc23)o1)c1cccc(F)c1 | inactive |
| COC(=O)c1ccc(OC(C)=O)c2ncccc12 | inactive |
| O=[S+]([O-])(/C=C/c1nc(Nc2cc(F)cc(F)c2)c2ncn(CC(F)F)c2n1)c1ccccc1 | inactive |
| Cc1cccc(-c2ccc3ncnc(NCc4cccnc4)c3c2)c1 | inactive |
| NC(=O)C1CCN(c2ncc(-c3ccc4c(c3)OCCO4)s2)CC1 | inactive |
| O=C1CCCC2=C1C(c1[nH]ncc1Cl)NC(=NCc1ncc[nH]1)N2 (centres undefined) | inactive |
| O=C1CCc2cc([S+](=O)([O-])NC3CCOCC3)ccc2N1 | inactive |
| CC(=O)N1CCN(S(=O)(=O)c2ccc3c(c2)CC(=O)N3)CC1 | inactive |
| O=S(=O)(c1ccc2c(c1)OCCO2)N1CCN(S(=O)(=O)c2cc(F)ccc2F)CC1 | inactive |
| COc1cccc(CC(=O)Nc2nc(-c3ccc4c(c3)CCN4C(=O)c3ccccc3C)c(C)s2)c1 | inactive |
| CNC(=O)c1cnn2c(C)cc(C)nc12 | inactive |
| O=C1CCc2cc(S(=O)(=O)Nc3ccc(F)cc3)ccc2N1 | inactive |
| O=C(/C=C/c1cccs1)Nc1cccc([S+](=O)([O-])Nc2ccccc2F)c1 | inactive |
| Fc1cc(F)cc(Nc2nc(NC3CCCC3)nc(C3CO3)n2)c1 (centres undefined) | inactive |
| NC(=O)C1CCN(c2ncc(-c3ccc(Br)cc3)s2)CC1 | inactive |
| Fc1cc(Nc2nc(-c3ccncc3)nc3ccccc23)ccc1-c1cccc(C(F)(F)F)c1 | inactive |
| N=c1c2c(ccn1-c1ccccc1)Oc1ccc3ccccc3c1C2c1ccccc1 (centres undefined) | inactive |
